Assays:
Experiment in all cases: log2 ratio of Biotin-Ahx-Ub-VS probe labelling (fragment/DMSO); higher = less target engagement (more negative = stronger competition), active = hit call of the paper (q ≤ 0.05, log2 ratio ≤ -1)
Details in all cases: compound concentration: 200 uM; treatment time: 3 h
USP19 = target: T1, USP19 (UniProt O94966)
T1 sequence (whole entry): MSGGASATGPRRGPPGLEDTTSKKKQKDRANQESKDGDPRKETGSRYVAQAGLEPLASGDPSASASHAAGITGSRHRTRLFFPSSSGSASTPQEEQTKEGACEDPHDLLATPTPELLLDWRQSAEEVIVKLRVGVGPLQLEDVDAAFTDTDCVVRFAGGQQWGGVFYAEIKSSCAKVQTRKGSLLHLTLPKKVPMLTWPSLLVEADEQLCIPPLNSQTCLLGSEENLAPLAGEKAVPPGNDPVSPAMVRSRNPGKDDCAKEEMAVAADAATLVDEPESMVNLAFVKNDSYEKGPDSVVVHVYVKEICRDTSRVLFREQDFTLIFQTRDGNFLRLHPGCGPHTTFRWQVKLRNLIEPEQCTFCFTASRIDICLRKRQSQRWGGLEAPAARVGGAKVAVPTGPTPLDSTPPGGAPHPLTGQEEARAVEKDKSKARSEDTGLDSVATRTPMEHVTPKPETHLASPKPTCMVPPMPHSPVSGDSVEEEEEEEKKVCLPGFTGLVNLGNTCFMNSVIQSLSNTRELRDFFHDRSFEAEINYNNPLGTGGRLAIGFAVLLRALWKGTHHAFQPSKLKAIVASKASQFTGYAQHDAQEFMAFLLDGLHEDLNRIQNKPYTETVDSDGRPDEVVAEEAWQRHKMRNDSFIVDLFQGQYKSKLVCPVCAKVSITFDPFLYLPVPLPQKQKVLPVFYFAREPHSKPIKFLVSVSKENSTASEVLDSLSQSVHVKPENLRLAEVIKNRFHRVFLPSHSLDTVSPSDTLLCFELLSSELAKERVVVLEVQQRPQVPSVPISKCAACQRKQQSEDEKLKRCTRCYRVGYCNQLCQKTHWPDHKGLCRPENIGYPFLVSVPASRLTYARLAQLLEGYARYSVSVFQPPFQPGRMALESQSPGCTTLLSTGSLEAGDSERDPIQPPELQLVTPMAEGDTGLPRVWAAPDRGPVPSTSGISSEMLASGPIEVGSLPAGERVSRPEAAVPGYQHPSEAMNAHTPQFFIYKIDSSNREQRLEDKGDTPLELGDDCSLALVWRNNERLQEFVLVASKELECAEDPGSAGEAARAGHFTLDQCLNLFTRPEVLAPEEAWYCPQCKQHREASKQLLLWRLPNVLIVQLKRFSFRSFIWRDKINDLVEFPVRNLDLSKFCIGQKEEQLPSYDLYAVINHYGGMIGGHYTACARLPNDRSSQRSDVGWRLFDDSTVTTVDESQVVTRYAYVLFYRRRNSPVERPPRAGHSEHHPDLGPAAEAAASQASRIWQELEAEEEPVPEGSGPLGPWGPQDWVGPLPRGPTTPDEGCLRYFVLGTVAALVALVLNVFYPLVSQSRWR
Summary of the method: (§1)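 HEK293T lysate (495 µg per sample, in Tris/CHAPS/IGEPAL buffer with protease inhibitors) was treated in triplicate with fragment at 200 µM or with DMSO for 3 h. It was then treated with Biotin-Ahx-Ub-VS (0.5 µM final) for 1 h. Labelled DUBs were NeutrAvidin-enriched, digested with LysC and trypsin, and run by diaPASEF LC-MS/MS. Spectronaut label-free quantities were global-median-normalised. Values are average log2 ratios fragment/DMSO by unpaired t-test, using proteins with ≥2 unique peptides.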

USP24 = USP24 (UniProt Q9UPU5)
USP24, sequence (Q9UPU5 whole entry): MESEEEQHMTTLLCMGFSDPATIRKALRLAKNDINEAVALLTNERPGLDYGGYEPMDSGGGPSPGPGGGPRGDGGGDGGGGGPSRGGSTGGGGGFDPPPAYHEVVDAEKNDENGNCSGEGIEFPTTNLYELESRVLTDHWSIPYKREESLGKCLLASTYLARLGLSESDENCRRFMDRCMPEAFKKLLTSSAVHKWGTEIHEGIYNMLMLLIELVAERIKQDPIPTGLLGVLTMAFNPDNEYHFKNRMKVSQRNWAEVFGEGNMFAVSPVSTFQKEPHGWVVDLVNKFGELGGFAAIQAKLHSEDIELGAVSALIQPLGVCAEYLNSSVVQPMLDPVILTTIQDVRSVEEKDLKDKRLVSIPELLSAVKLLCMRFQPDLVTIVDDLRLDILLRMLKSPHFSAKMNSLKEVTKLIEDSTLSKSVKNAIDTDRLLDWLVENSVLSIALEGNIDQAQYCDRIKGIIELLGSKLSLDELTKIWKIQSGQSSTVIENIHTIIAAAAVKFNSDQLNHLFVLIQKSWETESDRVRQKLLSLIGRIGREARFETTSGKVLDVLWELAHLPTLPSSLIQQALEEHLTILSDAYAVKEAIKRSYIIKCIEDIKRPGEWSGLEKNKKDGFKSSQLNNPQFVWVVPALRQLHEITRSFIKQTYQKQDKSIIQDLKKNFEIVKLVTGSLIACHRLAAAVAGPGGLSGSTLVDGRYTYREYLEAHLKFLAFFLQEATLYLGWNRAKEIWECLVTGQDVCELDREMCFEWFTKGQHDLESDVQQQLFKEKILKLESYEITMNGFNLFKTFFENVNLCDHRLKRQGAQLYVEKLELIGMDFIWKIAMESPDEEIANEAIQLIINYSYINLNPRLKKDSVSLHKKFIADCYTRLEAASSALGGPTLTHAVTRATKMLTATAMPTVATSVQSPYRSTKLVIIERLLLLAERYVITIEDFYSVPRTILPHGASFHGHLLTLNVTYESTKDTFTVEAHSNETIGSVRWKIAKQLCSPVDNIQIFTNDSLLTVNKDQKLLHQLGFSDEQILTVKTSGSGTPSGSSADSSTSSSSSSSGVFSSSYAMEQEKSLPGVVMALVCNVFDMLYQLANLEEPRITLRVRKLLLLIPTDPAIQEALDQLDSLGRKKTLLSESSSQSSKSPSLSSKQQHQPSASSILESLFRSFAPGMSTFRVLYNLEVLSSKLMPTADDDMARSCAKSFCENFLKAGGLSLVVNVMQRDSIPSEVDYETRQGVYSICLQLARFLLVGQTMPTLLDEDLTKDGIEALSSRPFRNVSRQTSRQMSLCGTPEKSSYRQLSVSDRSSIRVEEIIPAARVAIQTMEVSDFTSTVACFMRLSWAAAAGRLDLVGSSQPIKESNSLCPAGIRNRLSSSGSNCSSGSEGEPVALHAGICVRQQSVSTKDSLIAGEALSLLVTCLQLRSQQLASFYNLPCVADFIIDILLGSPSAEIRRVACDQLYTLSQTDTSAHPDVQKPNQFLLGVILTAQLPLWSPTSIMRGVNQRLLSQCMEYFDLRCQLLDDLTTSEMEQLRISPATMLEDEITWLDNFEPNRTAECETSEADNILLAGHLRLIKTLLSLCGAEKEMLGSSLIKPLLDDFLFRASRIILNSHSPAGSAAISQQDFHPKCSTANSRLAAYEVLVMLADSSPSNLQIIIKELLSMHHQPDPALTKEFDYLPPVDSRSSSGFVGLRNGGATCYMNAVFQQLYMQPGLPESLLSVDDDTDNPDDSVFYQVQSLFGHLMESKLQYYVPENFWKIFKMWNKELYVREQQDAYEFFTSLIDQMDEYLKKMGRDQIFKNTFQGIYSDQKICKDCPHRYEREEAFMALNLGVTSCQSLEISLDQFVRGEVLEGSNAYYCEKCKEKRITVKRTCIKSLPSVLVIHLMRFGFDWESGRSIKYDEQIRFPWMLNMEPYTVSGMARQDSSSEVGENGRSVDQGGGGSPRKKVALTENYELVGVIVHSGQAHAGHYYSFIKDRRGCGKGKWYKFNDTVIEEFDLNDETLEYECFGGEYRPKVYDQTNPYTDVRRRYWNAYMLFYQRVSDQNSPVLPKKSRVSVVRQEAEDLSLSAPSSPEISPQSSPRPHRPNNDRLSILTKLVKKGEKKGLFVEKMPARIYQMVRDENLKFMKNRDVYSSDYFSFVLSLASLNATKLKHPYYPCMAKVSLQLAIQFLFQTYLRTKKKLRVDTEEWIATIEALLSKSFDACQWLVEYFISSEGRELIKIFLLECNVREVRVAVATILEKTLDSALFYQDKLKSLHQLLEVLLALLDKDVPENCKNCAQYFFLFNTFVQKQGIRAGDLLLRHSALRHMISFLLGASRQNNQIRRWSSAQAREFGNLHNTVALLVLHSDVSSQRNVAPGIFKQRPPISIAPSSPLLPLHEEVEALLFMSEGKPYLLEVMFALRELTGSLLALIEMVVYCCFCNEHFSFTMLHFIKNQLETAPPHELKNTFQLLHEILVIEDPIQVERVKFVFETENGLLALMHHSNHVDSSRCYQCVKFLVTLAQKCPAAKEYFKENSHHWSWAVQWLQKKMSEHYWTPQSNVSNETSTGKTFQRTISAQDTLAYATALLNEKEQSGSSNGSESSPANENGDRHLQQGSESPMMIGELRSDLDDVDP
Summary of the method: as §1

USP25 = target: T2, USP25 (UniProt Q9UHP3)
T2 sequence (whole entry): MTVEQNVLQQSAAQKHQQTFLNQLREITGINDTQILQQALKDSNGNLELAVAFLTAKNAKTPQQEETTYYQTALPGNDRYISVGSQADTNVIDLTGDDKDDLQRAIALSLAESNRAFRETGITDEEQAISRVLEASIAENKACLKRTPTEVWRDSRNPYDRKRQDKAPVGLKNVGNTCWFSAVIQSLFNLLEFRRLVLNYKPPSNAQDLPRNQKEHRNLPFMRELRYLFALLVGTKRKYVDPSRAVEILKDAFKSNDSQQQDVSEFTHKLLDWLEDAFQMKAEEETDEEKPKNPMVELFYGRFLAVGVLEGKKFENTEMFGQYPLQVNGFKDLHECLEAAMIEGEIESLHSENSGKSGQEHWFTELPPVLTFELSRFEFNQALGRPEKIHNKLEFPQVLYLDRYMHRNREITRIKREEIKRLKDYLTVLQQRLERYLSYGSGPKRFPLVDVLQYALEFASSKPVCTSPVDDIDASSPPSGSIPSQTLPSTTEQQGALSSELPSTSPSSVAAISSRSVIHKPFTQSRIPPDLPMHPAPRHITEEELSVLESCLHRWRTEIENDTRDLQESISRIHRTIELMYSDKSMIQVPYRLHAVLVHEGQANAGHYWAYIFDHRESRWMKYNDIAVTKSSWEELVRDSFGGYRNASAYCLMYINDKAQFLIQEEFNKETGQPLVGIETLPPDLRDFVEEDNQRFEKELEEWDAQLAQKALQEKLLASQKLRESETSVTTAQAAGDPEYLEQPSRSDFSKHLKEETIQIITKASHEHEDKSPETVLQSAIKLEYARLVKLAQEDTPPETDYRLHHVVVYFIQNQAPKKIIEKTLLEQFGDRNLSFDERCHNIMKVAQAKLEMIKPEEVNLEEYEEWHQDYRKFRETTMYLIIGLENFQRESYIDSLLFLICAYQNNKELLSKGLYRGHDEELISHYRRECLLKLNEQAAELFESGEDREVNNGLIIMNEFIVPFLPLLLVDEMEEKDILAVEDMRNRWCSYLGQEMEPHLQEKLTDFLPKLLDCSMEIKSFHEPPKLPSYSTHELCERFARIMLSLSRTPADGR
Summary of the method: as §1

USP28 = target: T3, USP28 (UniProt Q96RU2)
T3 sequence (whole entry): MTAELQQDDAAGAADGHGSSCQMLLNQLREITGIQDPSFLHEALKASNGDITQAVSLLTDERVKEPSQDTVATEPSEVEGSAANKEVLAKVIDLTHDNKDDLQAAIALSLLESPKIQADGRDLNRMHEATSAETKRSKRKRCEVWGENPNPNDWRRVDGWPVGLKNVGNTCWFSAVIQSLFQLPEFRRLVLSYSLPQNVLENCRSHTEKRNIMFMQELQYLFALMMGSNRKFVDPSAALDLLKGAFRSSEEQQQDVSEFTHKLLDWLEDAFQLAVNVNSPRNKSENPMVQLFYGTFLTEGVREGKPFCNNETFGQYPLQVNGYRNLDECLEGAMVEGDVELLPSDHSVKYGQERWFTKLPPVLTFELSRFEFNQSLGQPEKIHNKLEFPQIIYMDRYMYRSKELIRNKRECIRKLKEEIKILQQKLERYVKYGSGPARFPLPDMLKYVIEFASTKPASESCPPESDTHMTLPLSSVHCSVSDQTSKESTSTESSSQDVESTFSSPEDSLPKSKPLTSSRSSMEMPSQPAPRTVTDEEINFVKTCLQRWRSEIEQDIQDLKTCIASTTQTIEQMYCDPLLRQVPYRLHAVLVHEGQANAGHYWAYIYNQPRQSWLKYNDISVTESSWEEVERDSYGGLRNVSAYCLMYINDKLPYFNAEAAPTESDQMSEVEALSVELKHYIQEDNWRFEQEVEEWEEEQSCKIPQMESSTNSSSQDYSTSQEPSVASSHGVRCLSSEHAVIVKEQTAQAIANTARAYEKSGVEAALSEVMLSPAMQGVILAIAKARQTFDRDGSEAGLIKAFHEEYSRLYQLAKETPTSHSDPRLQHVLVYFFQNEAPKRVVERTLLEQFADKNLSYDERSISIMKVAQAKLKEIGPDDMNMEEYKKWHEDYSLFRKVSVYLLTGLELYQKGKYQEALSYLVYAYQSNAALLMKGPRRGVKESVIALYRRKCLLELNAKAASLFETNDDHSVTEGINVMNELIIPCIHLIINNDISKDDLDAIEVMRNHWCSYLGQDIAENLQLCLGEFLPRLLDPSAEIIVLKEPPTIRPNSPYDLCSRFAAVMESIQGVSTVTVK
Summary of the method: as §1

Measured: log2 ratio of Biotin-Ahx-Ub-VS probe labelling

O=C(CCl)N1CCN(C(=O)Nc2ccccc2)CC1
inactive: USP19 -0.276 | USP24 0.00221 | USP25 -0.151 | USP28 -0.246

Reference: the supplement of paper PMC11732987, “Enantioselective OTUD7B fragment discovery through chemoproteomics screening and high-throughput optimisation” (Communications Chemistry, 2025)
